Assay outcomes (PubChem)
Cycloheximide cs: counter-screen hit for Shiga toxin inhibitors, cycloheximide; cell reporter, cycloheximide protein synthesis inhibition counterscreen; max response, %; 12% of 300,000 active; AID 2314; in the data active = max response mostly above about 13%, no sharp cut-off; inactive = mostly below about 14%; also: read at 38.3 µM for the half of the compounds with a filed dose; 0% is about no effect
LmPK inhibitor: inhibitors of Leishmania mexicana pyruvate kinase. Q27686. purified LmPK, Kinase-Glo ATP luminescence, 1 h. Potency, µM (doses to about 57.5 µM), for inactives: at the highest dose activity change, negative = inhibition, hits mostly inhibitors. 0.37% of 290,000 active. AID 1721; also: potency is read from the fitted curve at half-maximal effect; % is scaled to controls: 0 for no effect and ±100 for the full control effect
Target sequence (Q27686 whole entry, looked up): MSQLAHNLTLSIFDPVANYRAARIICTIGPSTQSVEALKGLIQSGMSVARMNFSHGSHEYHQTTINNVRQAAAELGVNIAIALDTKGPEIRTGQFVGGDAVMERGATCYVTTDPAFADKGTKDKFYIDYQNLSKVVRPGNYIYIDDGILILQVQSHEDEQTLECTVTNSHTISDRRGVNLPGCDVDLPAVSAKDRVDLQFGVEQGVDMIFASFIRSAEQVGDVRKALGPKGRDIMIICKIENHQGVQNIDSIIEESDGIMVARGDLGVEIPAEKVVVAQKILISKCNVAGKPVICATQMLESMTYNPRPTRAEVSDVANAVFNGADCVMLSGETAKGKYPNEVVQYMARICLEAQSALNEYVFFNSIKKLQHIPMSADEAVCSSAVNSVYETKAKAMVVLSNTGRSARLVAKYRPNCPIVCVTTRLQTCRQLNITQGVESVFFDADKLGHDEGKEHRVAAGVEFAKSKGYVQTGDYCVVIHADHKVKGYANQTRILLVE
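ATP generated from ADP (0.1 mM) and PEP (0.5 mM) by 0.1 nM LmPK over 1 h at room temperature (pH 7.2 imidazole buffer) was detected by coupled luciferase luminescence. Values were normalized to uninhibited and no-enzyme wells.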
Shiga inhibitor: blocks Shiga toxin action in Vero cells; Vero cells, Shiga toxin protein synthesis inhibition reporter; inhibition, % at 38.7 µM; 9.2% of 290,000 active; AID 2315; in the data active = inhibition mostly above about 28%, no sharp cut-off; inactive = mostly below about 43%; also: 0% is about no effect
RE007 growth inh: less growth of the S. pombe RE007 Vpr strain; S. pombe RE007 Vpr strain, BacTiter-Glo ATP luminescence, 24 h; Potency, µM (doses to about 92.2 µM), for inactives: at the top dose activity change, negative = less growth, most hits filed as inhibitors; 0.21% of 360,000 active; AID 651644; active = well fitted falling curve with a large enough effect; inconclusive = small, poorly fitted or top-dose-only effect; inactive = no such curve, though single readings can be large or run the other way; also: potency is read from the fitted curve at half-maximal effect; % is scaled to controls: 0 for no effect and ±100 for the full control effect; nearly all actives have a fitted effect of over 50% in size
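Fission yeast strain RE007, carrying one chromosomally integrated HIV-1 vpr copy, was seeded at OD 0.01 in PMG+AL medium with 23 nL pinned compound. After 24 h at 30 °C and 99% humidity, viability was read by BacTiter-Glo luminescence.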
Giardia FBPA inh: inhibitors of Giardia lamblia fructose-1,6-bisphosphate aldolase. purified Giardia FBPA. Potency, µM (highest dose often 59.6 µM), for the others: top-dose activity, negative = inhibition, most hits filed as inhibitors. 0.71% of 290,000 active; also: potency is read from the fitted curve at half-maximal effect; % is scaled to controls: 0 for no effect and ±100 for the full control effect; nearly all actives have a fitted effect of over 55% in size
Target sequence (A8B2U2 whole entry, looked up): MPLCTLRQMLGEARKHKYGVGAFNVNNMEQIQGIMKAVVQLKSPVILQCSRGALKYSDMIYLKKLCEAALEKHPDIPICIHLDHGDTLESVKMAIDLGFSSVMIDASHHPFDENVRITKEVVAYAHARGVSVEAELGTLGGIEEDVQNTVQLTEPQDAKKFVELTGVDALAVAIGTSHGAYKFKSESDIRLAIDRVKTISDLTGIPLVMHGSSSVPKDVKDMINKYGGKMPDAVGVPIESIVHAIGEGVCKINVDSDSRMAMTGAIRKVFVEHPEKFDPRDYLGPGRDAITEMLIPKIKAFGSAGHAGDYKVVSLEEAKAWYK
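40 nM FBPA preincubated 10 min at RT with compound (up to 57.5 uM final), then substrate plus GAPDH/TPI/NAD/arsenate coupling and diaphorase/resazurin added. Fluorescence read after 20 min at RT, 525/598 nm.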
Tb PYK inh: blocks Trypanosoma brucei pyruvate kinase; Potency, µM (top dose mostly 76.8 µM), for the others: top-dose activity, negative = inhibition, hits mostly inhibitors; TbPYK enzyme, Kinase-Glo Plus ATP luminescence, 45 min; 0.12% of 410,000 active; also: potency is read from the fitted curve at half-maximal effect; % is scaled to controls: 0 for no effect and ±100 for the full control effect; nearly all actives have a fitted effect of over 50% in size
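Assay buffer: 50 mM TEA pH 7.2, 100 mM KCl, 10 mM MgCl2, 0.05% BSA, 0.01% Tween-20. Pyruvate kinase from T. brucei plus substrate met compound, then ADP (130 uM final). Luminescence was read post 45 min RT.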
* = called active by the depositor; u = inconclusive; x = no result given; [ ] = another dose, or the depositor's remark. This excerpt belongs to a sample that is enriched for hits. Unless noted, calls follow the shape of the dose curve; as a rule, active = well fitted curve in the direction sought with a large enough effect; inconclusive = small, poorly fitted or top-dose-only effect, or another doubt; inactive = no such curve, though single readings can be large; an effect the other way counts as inactive or inconclusive.

SMILES	Cycloheximide cs	LmPK inhibitor	Shiga inhibitor	RE007 growth inh	Giardia FBPA inh	Tb PYK inh
C/C(=N\NC(=O)c1ccccc1)c1ccc(-n2ccnc2)cc1	37.1*	4.2%	60.3*	-2.3%	1.6%	-2.5%
Cc1cc(C)c(C)c(OCC(=O)O/N=C(\N)c2ccncc2)c1	-2.0	-2.3%	-4.0	-4.3%	4.5%	3.1%
O=C1CC2(CCCCC2)CC(=O)N1CCc1ccccc1	x	x	x	11.9%	x	12.6%
FC(F)(F)c1ccc2c(c1)nc1n2CCCC1	21.5*	0.0%	13.2	-27.8%	3.0%	2.2%
O=C(Oc1ccc2ccccc2c1)c1ccco1	20.0*	-9.3%	33.3	u	-3.6%	3.1%
O=C(/C=C/c1cccnc1)c1cccc(O)c1	-2.0	-5.7%	-4.9	4.8%	-24.6%	-7.6%
C=CCNc1nc(C(=O)OCC(=O)Nc2c(Cl)cccc2C(F)(F)F)cs1	x	x	x	3.0%	x	-11.0%
O=C(Nc1ccccc1Cl)Nc1cccnc1Cl	15.3	1.3%	25.4	6.5%	0.3%	3.1%
Cc1c(C(=O)N2c3ccccc3CC2C)oc2ccccc12 (stereo unspecified)	41.6*	-1.2%	165.6*	-15.2%	x	5.2%
CC(=O)[C@@H]1CC[C@@H]2[C@@H]3C[C@H](C)C4=CC(=O)CC[C@@]4(C)[C@H]3[C@H](O)C[C@]21C	x	x	x	x	3.4%[21.7 µM]	-3.5%[33.2 µM]
Nc1ccc(C(=O)OCC(=O)N2CCc3ccccc3C2)cc1[N+](=O)[O-]	38.5*	3.4%	56.9*	-3.2%	21.5%	-9.4%
COc1ccc(C(=O)Nc2ccc(CN3CCS(=O)(=O)CC3)cc2)cc1	3.3	2.7%	9.4	12.0%	4.3%	3.0%
COc1ccc(Cl)c2c1[nH]c1nc(SCc3ccccn3)nnc12	40.8*	-3.9%	89.3*	-28.4%	-8.8%	-0.9%
COc1ccccc1-n1cnc2cc(C(=O)NCc3ccco3)ccc21	10.7	-5.2%	17.8	-2.1%	0.1%	-1.5%
COc1cc(Cl)ccc1OCc1cc(C(=O)N2CCN(C)CC2)no1	8.3	-11.1%	6.8	-12.4%	x	-1.7%
C(=C\c1ccccc1)/C=N/Nc1nncc(-c2ccccc2)n1	9.0	0.4%	-4.8	x	1.4%	x
COc1ccc(C(=O)Nc2nc3ccc(OC)cc3s2)cc1	39.4*	-1.5%	68.3*	u	-22.9%	-1.1%
Cc1nn(-c2ccccc2)c(-n2cccc2)c1C(=O)NCCc1ccc(Cl)cc1	x	x	x	x	x	-6.3%
O=C(COC(=O)CSc1ccc(F)cc1)NC1CCCCCC1	x	x	x	1.9%	x	4.1%
COc1ccc(C(=O)NC(=S)NNC(=O)c2ccco2)cc1	27.5*	4.9%	21.8	-27.2%	6.9%	-15.0%
O=C(c1ccccc1)c1cnc(-c2ccccc2)s1	9.4	-1.3%	47.4	-10.6%	3.0%	1.2%
CC(C)NC(=O)C1(C)CN(S(C)(=O)=O)CC(=O)N1Cc1ccco1 (stereo unspecified)	x	x	x	-5.5%	x	x
C/C(=N\NC(=O)c1c(Cl)c(C)nn1C)c1cccc(NC(=O)C2CCCC2)c1	14.3*	2.2%	37.6	16.3%	7.1%	0.1%
CCCNC(=O)c1[nH]c(C)c(C(C)=O)c1C	6.0	3.0%	4.4	3.9%	21.3%	0.2%
CC(C)(C)c1ccc(CC(=O)N2CCC2(C)C(=O)O)cc1 (stereo unspecified)	x	x	x	7.4%[18.4 µM]	x	5.3%
SMILES	Cycloheximide cs	LmPK inhibitor	Shiga inhibitor	RE007 growth inh	Giardia FBPA inh	Tb PYK inh
O=C(NC1CCN(S(=O)(=O)c2ccccc2C(F)(F)F)CC1)c1ccco1	-0.8	-3.1%	5.0	9.1%	-0.6%	-2.0%
COC(=O)C1C[C@@H]2C3=C(C(=O)[C@@](C)(NC(=O)c4ccccc4)C3[C@H](C(=O)OC)C1)[C@H](C)n1c(=O)n(-c3ccccc3)c(=O)n12 (stereo partly specified)	11.0	x	31.0	x	3.0%	x
Clc1ccc(CSc2snnc2-c2ccccc2)cc1	23.3*	8.2%	27.4	-1.7%	0.0%	-6.7%
COc1ccc(C(=O)Nc2nc3ccc(S(C)(=O)=O)cc3s2)cc1	7.4	2.9%	9.4	5.4%	0.5%	-7.1%
CCN(CC)CCCNC(=O)c1ccc2nc(CCc3ccccc3)oc2c1	x	x	x	x	x	-7.0%
CCOc1cc(CNc2ccc3[nH]c(=O)[nH]c3c2)ccc1OCC(=O)NC(C)(C)C	-2.4	2.1%	-2.6	16.4%	u	-9.7%
Cc1nnc(SCC(=O)c2ccc(C(C)C)cc2)s1	30.6*	-1.6%	74.1*	-27.2%	-13.0%	-2.0%
CC(O)CNc1ccc(-c2n[nH]c(=O)c3ccccc23)cc1[N+](=O)[O-] (stereo unspecified)	22.0*	9.9%	-17.2	9.3%	11.5%	4.1%
Cc1ccc(S(=O)(=O)N2CCCCC2)cc1C(=O)NCCC1=CCCCC1	x	x	x	10.2%	x	-2.1%
CC(=O)Nc1ccc(NC(=O)c2c(C)nn(Cc3ccccc3)c2Cl)cc1	-2.7	3.3%	5.5	0.0%	1.4%	2.3%
O=C1OCCN/C1=C\C(=O)c1ccccc1	-1.1	3.3%	-3.0	10.9%	-5.0%	2.6%
Cc1ccc(SC(C)C(=O)O/N=C(\N)c2ccncc2)cc1 (stereo unspecified)	19.9*	-7.4%	-23.4	3.6%	x	2.5%
Nc1ccc2c(c1)sc1ccccc12	58.0*	3.5%	81.7*	-4.4%	-8.1%	1.5%
NC(=O)C1CCN(C(=S)NCCc2ccccc2)CC1	17.7*	-4.6%	16.3	6.3%	1.2%	-4.7%
COc1ccccc1Cn1c(SCC(=O)C(C)(C)C)nc2ccccc2c1=O	x	x	x	x	x	-0.9%
COC(=O)c1[nH]c(C)c(/C(O)=C2\C(=O)C(=O)N(CCCN3CCOCC3)C2c2ccccn2)c1C (stereo unspecified)	-1.7	0.1%	-4.7	18.5%	-25.1%	-11.3%
O=C(Nc1ccc2c(c1)OCO2)c1cc(-c2ccc(O)cc2)on1	39.5*	-3.6%	106.0*	11.2%	6.2%	2.7%
Cc1cccnc1NC(=O)c1cc2ccccc2oc1=O	30.2*	u	114.7*	-20.5%	5.6%	-1.2%
Cc1cccc(C)c1OCC(=O)N(Cc1ccc(Cl)cc1)CC1CCCO1 (stereo unspecified)	x	x	x	x	x	1.8%
Cc1nc2ccccc2c(=O)n1/N=C/c1cccnc1	2.3	10.4%	-11.3	6.0%	-1.2%	-1.9%
Cc1ccc(C(=O)N/N=C/c2cccc(OC(=O)/C=C/c3ccco3)c2)cn1	33.4*	7.0%	85.6*	-6.5%	-11.7%	-3.9%
COCC1CCCN(Cc2cn(-c3ccccc3)nc2-c2ccc3c(c2)OCO3)C1 (stereo unspecified)	0.8	-3.8%	12.3	-1.6%	2.3%	-1.5%
Cc1ccc(-c2nc(CS(=O)(=O)CC(=O)Nc3cc(F)ccc3F)c(C)o2)cc1	-0.8	1.2%	-4.1	-0.7%	4.8%	4.5%
COc1cccc(NC(=O)CCS(=O)(=O)c2cccs2)c1	46.9*	-1.7%	78.4*	-1.7%	-0.3%	-8.5%
Brc1ccc2nc(-c3cccs3)c(NCC3CCCO3)n2c1 (stereo unspecified)	31.7*	-19.1%	55.9*	-20.3%	u	-2.4%
Cc1cccc(-c2noc(CN(C)C(=O)c3ccoc3C)n2)c1	10.6	1.5%	60.5*	-10.4%	-9.2%	0.9%
COc1ccc(NC(=O)OC(CN2CCCCC2)C(F)(F)F)cc1 (stereo unspecified)	21.4*	-9.2%	21.1	3.5%	-1.8%	3.9%
COc1ccc(C(=O)NCCC2=CCCCC2)cc1OC1CCN(C(C)C)CC1	41.8*	0.3%	42.4*	-11.4%	-0.8%	-8.7%
